Shown are actives, neighbours in structure and some others; about 6.6% of the full set was active somewhere.
MCF10A rereplic: induces DNA re-replication in MCF 10a normal breast cells; MCF 10A DNA re-replication, Hoechst nuclear intensity, 48 h; Potency, µM (series often up to 46.1 µM), for the others: at the highest dose activity, positive = re-replication, actives largely listed as activators; 2.9% of 350,000 active; AID 624296; also: % of control where 0% means no effect; nearly all actives have a fitted effect of over 50% in size
RGS4 inh: human RGS4 inhibition; AID 504845; 0.039% of 390,000 active; Transcreener GDP fluorescence polarization, RGS4-accelerated GTP hydrolysis; Potency, µM (doses to about 114 µM), for inactives: at the top dose activity change, negative = inhibition, actives largely listed as inhibitors; also: % is scaled to controls: 0 for no effect and ±100 for the full control effect; nearly all actives have a fitted effect of over 75% in size
Target sequence (P49798 whole entry, looked up): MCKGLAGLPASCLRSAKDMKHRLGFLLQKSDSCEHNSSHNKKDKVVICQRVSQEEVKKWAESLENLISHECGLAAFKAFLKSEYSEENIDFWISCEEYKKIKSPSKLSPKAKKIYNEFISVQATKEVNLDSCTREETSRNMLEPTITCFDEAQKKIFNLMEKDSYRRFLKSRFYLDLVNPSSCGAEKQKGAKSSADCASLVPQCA
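MLSMR compounds (23 nl, pin-transferred) preincubated 10 min at room temperature with a 500nM (2x) first reagent, then RGS4 at 900nM (2x) plus Transcreener GDP mix added; fluorescence polarization (620/688 nm) read before and after 90 min at 30 °C.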
PTAP TSG101 blk: blocks PTAP/TSG101 interaction to inhibit HIV-1 budding. Q99816. Fluorescence polarization, FITC-PTAP peptide / Tsg101 binding. Potency, µM (series often up to 115 µM), without a hit: at the top dose activity change, negative = inhibition, actives largely listed as inhibitors. 340,000 tested, under 10 active. AID 493005; active = well fitted inhibition curve with a large enough effect in the main read-out, with a control signal flat, not every such curve was filed as active; inconclusive = small, poorly fitted or top-dose-only effect, or effect the other way, or a change in a side signal; inactive = no such curve, though single readings can be large or run the other way; also: % of control where 0% means no effect
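Tsg101 binding domain (10 uM final) was mixed with compound and a FITC-labeled PTAP peptide (50 nM final) in HEPES pH 7.5 buffer with NaCl, Tween 20, EDTA and TCEP; fluorescence polarization was read after 20 min at r.t.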
SW480 rereplic: DNA re-replication induction in SW480 cells; 1.8% of 340,000 active; SW480 DNA re-replication, Hoechst DNA content imaging, 48 h; Potency, µM (series often up to 46.1 µM), inactives show at the top dose re-replication activation, usual class: activators; also: % of control where 0% means no effect; nearly all actives have a fitted effect of over 55% in size
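Readout is total intensity of Hoechst-stained nuclei, excited at 405 nm and collected at 500-530 nm. Compound treatment lasted 48 hr at 37 C in 5% CO2 before staining.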
KB-3-1 tox: KB-3-1 parental cell cytotoxicity. KB-3-1 viability, CellTiter-Glo ATP luminescence, 72 h. AID 1347075. 1.4% of 400,000 active. Potency, µM (titrated, usually from 46.1 µM), most hits filed as cytotoxic; also: % is scaled to controls: 0 for no effect and ±100 for the full control effect; nearly all actives have a fitted effect of over 60% in size
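KB-3-1 parental drug-naive adenocarcinoma cells in DMEM/10% FBS, incubated 72 h at 37 C with pin-transferred compounds across a concentration series. Viability by CellTiter-Glo luminescence; concentration-response curves fitted after normalization.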
KB-V1 MDR tox: KB-V1 MDR subline cytotoxicity; KB-V1 MDR cells viability, CellTiter-Glo, 72 h; Potency, µM (doses to about 46.1 µM), usual class: cytotoxic; 3.4% of 400,000 active; also: % is scaled to controls: 0 for no effect and ±100 for the full control effect; nearly all actives have a fitted effect of over 60% in size
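Luminescent ATP read-out (CellTiter-Glo, 10 min) measures survival of drug-selected KB-V1 MDR cells after 72 h, 37 degrees C compound exposure. Medium: phenol-red-free DMEM, 10% FBS. Values from fitted concentration-response curves.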
Numbers without * were called inactive; [ ] = another dose, or the depositor's remark. Unless noted, calls follow the shape of the dose curve; as a rule, active = well fitted curve in the direction sought with a large enough effect; inconclusive = small, poorly fitted or top-dose-only effect, or another doubt; inactive = no such curve, though single readings can be large; an effect the other way counts as inactive or inconclusive. Potency is read from the fitted curve at half-maximal effect.

Results for c1ccc(CCNc2ccccn2)nc1 ?
MCF10A rereplic: 0.3%; RGS4 inh: 8.1%; PTAP TSG101 blk: -11.8%; SW480 rereplic: -4.1%; KB-3-1 tox: inactive; KB-V1 MDR tox: inconclusive

Results for O=C1c2ccccc2C(=O)N1CCCc1c[nH]c2ccc(Cl)cc12 ?
MCF10A rereplic: 1.4%; RGS4 inh: -13.9%; PTAP TSG101 blk: -2.1%; SW480 rereplic: -99.8%; KB-3-1 tox: inconclusive; KB-V1 MDR tox: 20.6µM*

How did C=CCOC(=O)c1[nH]c2c(c1C)C(=O)CC(c1ccco1)C2 (configuration not stated) do in these assays?
MCF10A rereplic: inconclusive; RGS4 inh: inconclusive; PTAP TSG101 blk: -8.8%; SW480 rereplic: 0.184µM*; KB-3-1 tox: inconclusive; KB-V1 MDR tox: inconclusive

How did c1ccc(CN2CCN(c3nc(-c4ccccc4)nc(-n4ccnc4)n3)CC2)cc1 do in these assays?
MCF10A rereplic: inconclusive; RGS4 inh: -10.5%; PTAP TSG101 blk: -8.3%; SW480 rereplic: 20.6µM*; KB-3-1 tox: inconclusive; KB-V1 MDR tox: inconclusive

Results for COc1ccc(CNc2nc3c(c(=O)n(Cc4ccc(Br)cc4)c(=O)n3C)n2C)cc1 ?
MCF10A rereplic: inconclusive; RGS4 inh: -12.6%; PTAP TSG101 blk: -0.8%; SW480 rereplic: 17.4%; KB-3-1 tox: inconclusive; KB-V1 MDR tox: 9.2µM*

What do the screens show for `COC(=O)[C@@]12C[C@@H](CC(=O)NCc3cccc(C(F)(F)F)c3)C(=O)N(Cc3ccc4c(c3)OCO4)C1=CCC(C)(C)C2`?
KB-3-1 tox: inconclusive; KB-V1 MDR tox: 20.6µM*

Results for C(=Nc1cccnc1)c1ccc2ccccc2n1 ?
KB-3-1 tox: inactive; KB-V1 MDR tox: inactive

How did CC(C)(C)OC(=O)[C@H](Cc1ccccc1)NC(=O)c1nc[nH]c1C(=O)N[C@@H](Cc1ccccc1)C(=O)OC(C)(C)C do in these assays?
MCF10A rereplic: 1.7%; RGS4 inh: 3.5%; PTAP TSG101 blk: -3.6%; SW480 rereplic: -6.6%; KB-3-1 tox: 16.4µM*; KB-V1 MDR tox: inconclusive

What do the screens show for `NC1CCc2ccc([N+](=O)[O-])cc21` (configuration not stated)?
KB-3-1 tox: inactive; KB-V1 MDR tox: inactive

What do the screens show for `O=C(CSc1nc2c(c(=O)[nH]1)CN(Cc1ccc3c(c1)OCO3)CC2)Nc1cccc(Cl)c1`?
RGS4 inh: 3.0%; KB-3-1 tox: inactive; KB-V1 MDR tox: inactive

How did CCCCn1nc(NC(=O)c2cccc(Cl)c2)c2cc3ccc(C)cc3nc21 do in these assays?
RGS4 inh: 22.2%; KB-3-1 tox: inactive; KB-V1 MDR tox: inactive

Results for COc1ccc(N2CCN(CCNC(=O)c3ccc4c(c3)[nH]c(=S)n3c5ccccc5nc43)CC2)cc1 ?
MCF10A rereplic: 12.7%; RGS4 inh: -8.2%; PTAP TSG101 blk: -1.1%; SW480 rereplic: 7.31µM*; KB-3-1 tox: inactive; KB-V1 MDR tox: inactive

How did CCCSc1ccc(-c2nn(-c3ccccc3)cc2/C=C(/C#N)C(=O)N2CCOCC2)cc1 do in these assays?
MCF10A rereplic: -56.0%; RGS4 inh: -6.8%; PTAP TSG101 blk: -0.3%; SW480 rereplic: -81.2%; KB-3-1 tox: inconclusive; KB-V1 MDR tox: 23.1µM*

What do the screens show for `COc1ccc2cc3c(N)nn(C(=O)c4ccccc4Cl)c3nc2c1`?
MCF10A rereplic: 23.5%; RGS4 inh: 4.2%; PTAP TSG101 blk: -4.2%; SW480 rereplic: 4.11µM*; KB-3-1 tox: inconclusive; KB-V1 MDR tox: inconclusive

Results for Cc1ccc(NS(=O)(=O)c2ccc(NC(=O)c3ccccc3C(=O)O)cc2)c(C)c1 ?
MCF10A rereplic: 1.7%; RGS4 inh: 6.2%; PTAP TSG101 blk: -1.7%; SW480 rereplic: -10.7%; KB-3-1 tox: inactive; KB-V1 MDR tox: inactive

Results for O=C(NCCc1nc2ccccc2n1CCCOc1ccccc1)C1CCCCC1 ?
RGS4 inh: 8.9%; KB-3-1 tox: inactive; KB-V1 MDR tox: inactive

Screening results deposited in PubChem BioAssay by National Center for Advancing Translational Sciences (NCATS).
